According to PubChem BioAssay (NCATS):
Results filed as inconclusive are left out. A call without a number means that no potency is given here. Active and inactive are the calls of the source. Unless noted, calls follow the shape of the full dose curve.

Legend:
[1] = qHTS for Inhibitors of the Functional Ribonucleoprotein Complex (vRNP) of Lassa (LASV) Arenavirus: LASV Primary Screen - GLuc reporter signal (AID 1347082; calls by dose curve; tested in HEK293 reporter line; also: nearly all actives have a fitted effect of over 60% in size)
[2] = qHTS for Inhibitors of the Functional Ribonucleoprotein Complex (vRNP) of Lassa (LASV) Arenavirus: Viability assay - alamar blue signal for LASV Primary Screen (AID 1347083; calls by dose curve; tested in HEK293 reporter line; also: nearly all actives have a fitted effect of over 80% in size)
[3] = qHTS for Inhibitors of the Functional Ribonucleoprotein Complex (vRNP) of Lymphocytic Choriomeningitis Arenaviruses (LCMV): Viability assay - alamar blue signal for LCMV Primary Screen (AID 1347085; calls by dose curve; tested in HEK293 reporter line; also: nearly all actives have a fitted effect of over 80% in size)
[4] = biological target: Nucleoprotein (Lymphocytic choriomeningitis virus (strain Armstrong)) (UniProt P09992); experiment: qHTS for Inhibitors of the Functional Ribonucleoprotein Complex (vRNP) of Lymphocytic Choriomeningitis Arenaviruses (LCMV): LCMV Primary Screen - GLuc reporter signal (AID 1347086); also: nearly all actives have a fitted effect of over 70% in size
Potency is read from the fitted curve at half-maximal effect.

Chain of Nucleoprotein (Lymphocytic choriomeningitis virus (strain Armstrong)) (P09992 whole entry, looked up): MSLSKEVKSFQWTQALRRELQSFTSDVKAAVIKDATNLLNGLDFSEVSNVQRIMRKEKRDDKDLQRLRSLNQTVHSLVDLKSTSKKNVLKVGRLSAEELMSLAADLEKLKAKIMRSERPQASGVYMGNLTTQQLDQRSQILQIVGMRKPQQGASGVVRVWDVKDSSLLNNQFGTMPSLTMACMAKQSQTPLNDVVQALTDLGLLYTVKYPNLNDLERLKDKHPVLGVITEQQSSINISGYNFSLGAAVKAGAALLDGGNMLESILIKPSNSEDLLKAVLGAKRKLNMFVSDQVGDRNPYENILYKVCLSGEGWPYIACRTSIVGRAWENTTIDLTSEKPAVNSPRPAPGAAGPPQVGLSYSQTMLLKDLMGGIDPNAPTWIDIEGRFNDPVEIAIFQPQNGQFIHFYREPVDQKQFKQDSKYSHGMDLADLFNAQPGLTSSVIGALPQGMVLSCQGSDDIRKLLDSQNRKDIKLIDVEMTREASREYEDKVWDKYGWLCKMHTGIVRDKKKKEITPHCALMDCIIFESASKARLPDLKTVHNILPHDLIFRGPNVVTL

Compound	Potency [1]	Potency [2]	Potency [3]	Potency [4]
Nc1nnc(-c2cccc(Cl)c2Cl)c(N)n1	inactive	inactive	inactive	inactive
Nc1[nH]c(=O)ncc1F	inactive	inactive	inactive	inactive
COc1cc2nc(N(C)CCCNC(=O)C3CCCO3)nc(N)c2cc1OC (centres undefined)	inactive	inactive	inactive	inactive
Cc1ccccc1C(=O)Nc1ccc(C(=O)N2CCCC(O)c3cc(Cl)ccc32)c(C)c1 (centres undefined)	inactive	inactive	inactive	inactive
O=C(NCCN1CCOCC1)c1ccc(Cl)cc1	inactive	inactive	inactive	inactive
N=c1nc(N2CCCCC2)cc(N)n1O	inactive	inactive	inactive	inactive
COc1cc2c(N3CCN(C(=O)Nc4ccc(OC(C)C)cc4)CC3)ncnc2cc1OCCCN1CCCCC1	inactive	inactive	inactive	inactive
O[C@@H](CNC[C@H](O)[C@H]1CCc2cc(F)ccc2O1)[C@@H]1CCc2cc(F)ccc2O1	inactive	inactive	inactive	inactive
CN(C)/N=N/c1nc[nH]c1C(N)=O	inactive	inactive	inactive	inactive
CC(=O)Nc1nnc(S(N)(=O)=O)s1	inactive	inactive	inactive	inactive
NCCC(O)(P(=O)(O)O)P(=O)(O)O	inactive	inactive	inactive	inactive
Cc1ccc(C)c(OCCCC(C)(C)C(=O)O)c1	inactive	inactive	inactive	inactive
CC(C)C[C@H](NC(=O)[C@H](Cc1ccccc1)NC(=O)c1cnccn1)B(O)O	485 nM (active)	217 nM (active)	685 nM (active)	344 nM (active)
CC(COc1ccccc1)N(CCCl)Cc1ccccc1 (centres undefined)	inactive	inactive	inactive	inactive
CC(C)OC(=O)C(C)(C)Oc1ccc(C(=O)c2ccc(Cl)cc2)cc1	inactive	inactive	inactive	inactive
CN1CCN(C2=Nc3cc(Cl)ccc3Nc3ccccc32)CC1	inactive	inactive	inactive	inactive
CC1Cc2ccccc2N1NC(=O)c1ccc(Cl)c(S(N)(=O)=O)c1 (centres undefined)	inactive	inactive	inactive	inactive
Cn1cc[nH]c1=S	inactive	inactive	inactive	inactive
CC(c1cc2ccccc2s1)N(O)C(N)=O (centres undefined)	inactive	inactive	inactive	inactive
CCCN(CCc1cccs1)[C@H]1CCc2c(O)cccc2C1	inactive	inactive	inactive	inactive
CC(=O)O[C@]1(C(C)=O)CC[C@H]2[C@@H]3C=C(C)C4=CC(=O)CC[C@]4(C)[C@H]3CC[C@@]21C	inactive	inactive	inactive	inactive
CC1(C)NC(=O)N(c2ccc([N+](=O)[O-])c(C(F)(F)F)c2)C1=O	inactive	inactive	inactive	inactive
Cc1cc2c(s1)Nc1ccccc1N=C2N1CCN(C)CC1	inactive	inactive	inactive	inactive
Cc1nc(-c2ccc(OCC(C)C)c(C#N)c2)sc1C(=O)O	inactive	inactive	inactive	inactive
COC(=O)[C@@H]1CC2=CC(=O)CC[C@]2(C)[C@@]23O[C@@H]2C[C@@]2(C)[C@@H](CC[C@@]24CCC(=O)O4)[C@H]13	inactive	inactive	inactive	inactive

Compound	Potency [1]	Potency [2]	Potency [3]	Potency [4]
CCN(CCO)CCCC(C)Nc1ccnc2cc(Cl)ccc12 (centres undefined)	inactive	inactive	inactive	inactive
O=C1CCc2ccc(OCCCCN3CCN(c4cccc(Cl)c4Cl)CC3)cc2N1	inactive	inactive	inactive	inactive
CC(=O)N[C@@H](CS)C(=O)O	inactive	inactive	inactive	inactive
CCOC(=O)C1=C(C)NC(C)=C(C(=O)OC)C1c1cccc(Cl)c1Cl (centres undefined)	inactive	inactive	inactive	inactive
CC/C(=C(\c1ccccc1)c1ccc(OCCN(C)C)cc1)c1ccccc1	inactive	inactive	inactive	inactive
Nc1cccc2c1CN(C1CCC(=O)NC1=O)C2=O (centres undefined)	inactive	inactive	inactive	inactive
CCCC(=O)Nc1ccc(OCC(O)CNC(C)C)c(C(C)=O)c1 (centres undefined)	inactive	inactive	inactive	inactive
Nc1ccc(O)c(C(=O)O)c1	inactive	inactive	inactive	inactive
c1cnc2cc3c(cc2n1)C1CNCC3C1	inactive	24300 nM (active)	inactive	inactive
CN1CCN(C(c2ccccc2)c2ccccc2)CC1	inactive	inactive	inactive	inactive
O=C(O)C1(C(=O)O)CCC1.[NH2-].[NH2-].[Pt+2]	inactive	inactive	inactive	inactive
NS(=O)(=O)c1cc2c(cc1C(F)(F)F)NCNS2(=O)=O	inactive	inactive	inactive	inactive
COc1ccc(Cl)cc1C(=O)NCCc1ccc(S(=O)(=O)NC(=O)NC2CCCCC2)cc1	inactive	inactive	inactive	inactive
CCOc1ccccc1OCCN[C@H](C)Cc1ccc(OC)c(S(N)(=O)=O)c1	inactive	inactive	inactive	inactive
COc1cc(NC(C)CCCN)c2ncccc2c1 (centres undefined)	inactive	inactive	inactive	inactive
CCOC(=O)N1CCC(=C2c3ccc(Cl)cc3CCc3cccnc32)CC1	inactive	inactive	inactive	inactive
COc1ccccc1Oc1c(NS(=O)(=O)c2ccc(C(C)(C)C)cc2)nc(-c2ncccn2)nc1OCCO	inactive	inactive	inactive	inactive
CCCCC1=NC2(CCCC2)C(=O)N1Cc1ccc(-c2ccccc2-c2nn[nH]n2)cc1	inactive	inactive	inactive	inactive
CC[C@@H]([C@H](C)O)n1ncn(-c2ccc(N3CCN(c4ccc(OC[C@@H]5CO[C@@](Cn6cncn6)(c6ccc(F)cc6F)C5)cc4)CC3)cc2)c1=O	inactive	inactive	inactive	inactive
CNCCC(Oc1ccc(C(F)(F)F)cc1)c1ccccc1 (centres undefined)	inactive	inactive	inactive	inactive
Cc1ccc(-c2cc(C(F)(F)F)nn2-c2ccc(S(N)(=O)=O)cc2)cc1	inactive	inactive	inactive	inactive
CC1=C(C(=O)O)N2C(=O)[C@@H](NC(=O)[C@H](N)c3ccc(O)cc3)[C@H]2SC1	inactive	inactive	inactive	inactive
OCCN1CCN(CCCN2c3ccccc3Sc3ccc(Cl)cc32)CC1	inactive	inactive	inactive	inactive
Cc1cccc(C)c1OCC(C)N (centres undefined)	inactive	inactive	inactive	inactive
O=C1C(=O)c2ccccc2C(O)=C1C1CCC(c2ccc(Cl)cc2)CC1 (centres undefined)	inactive	inactive	inactive	inactive

Compound	Potency [1]	Potency [2]	Potency [3]	Potency [4]
CC(C(=O)O)c1cccc(C(=O)c2ccccc2)c1 (centres undefined)	inactive	inactive	inactive	inactive
Cc1onc(-c2ccccc2Cl)c1C(=O)N[C@@H]1C(=O)N2[C@@H]1SC(C)(C)[C@@H]2C(=O)O	inactive	inactive	inactive	inactive
CCCCc1ncc(/C=C(\Cc2cccs2)C(=O)O)n1Cc1ccc(C(=O)O)cc1	inactive	inactive	inactive	inactive
COC(=O)N[C@H](C(=O)N[C@@H](Cc1ccccc1)[C@@H](O)CN(Cc1ccc(-c2ccccn2)cc1)NC(=O)[C@@H](NC(=O)OC)C(C)(C)C)C(C)(C)C	inactive	inactive	inactive	inactive
COc1cc2nc(N3CCN(C(=O)C4COc5ccccc5O4)CC3)nc(N)c2cc1OC (centres undefined)	inactive	inactive	inactive	inactive
Cc1ccc2c(n1)Oc1ccc(C(C)C(=O)OCC(=O)N(C)C)cc1C2 (centres undefined)	inactive	inactive	inactive	inactive
Cc1ccccc1C(OCCN(C)C)c1ccccc1 (centres undefined)	inactive	inactive	inactive	inactive
Cc1cccc(Nc2ccccc2C(=O)O)c1C	inactive	inactive	inactive	inactive
CC1(C)S[C@@H]2[C@H](NC(=O)[C@H](N)c3ccccc3)C(=O)N2[C@H]1C(=O)O	inactive	inactive	inactive	inactive
CN(C)c1ccc(O)c2c1C[C@H]1C[C@H]3[C@H](N(C)C)C(=O)C(C(N)=O)=C(O)[C@@]3(O)C(=O)C1=C2O	inactive	inactive	inactive	inactive
Cc1ccccc1N1C(=O)c2cc(S(N)(=O)=O)c(Cl)cc2NC1C (centres undefined)	inactive	inactive	inactive	inactive
CCCc1nc2c(C)cc(-c3nc4ccccc4n3C)cc2n1Cc1ccc(-c2ccccc2C(=O)O)cc1	inactive	inactive	inactive	inactive
Cn1c(=O)c2c(ncn2CC(O)CO)n(C)c1=O (centres undefined)	inactive	inactive	inactive	inactive
CN(C)CC[C@@H](c1ccc(Br)cc1)c1ccccn1	inactive	inactive	inactive	inactive
OC(CCN1CCCC1)(c1ccccc1)C1CCCCC1 (centres undefined)	inactive	inactive	inactive	inactive
N[C@@H](Cc1cc(I)c(Oc2cc(I)c(O)c(I)c2)c(I)c1)C(=O)O	inactive	inactive	inactive	inactive
CN(C)CCC=C1c2ccccc2CCc2ccccc21	inactive	inactive	inactive	inactive
CCOC(=O)[C@H](CCc1ccccc1)N[C@@H](C)C(=O)N1[C@H](C(=O)O)C[C@@H]2CCC[C@@H]21	inactive	inactive	inactive	inactive
CCN(CC)CCNC(=O)c1cc(Cl)c(N)cc1OC	inactive	inactive	inactive	inactive
C#Cc1cccc(Nc2ncnc3cc(OCCOC)c(OCCOC)cc23)c1	inactive	7690 nM (active)	–	inactive
O=P(O)(O)C(O)(Cc1cccnc1)P(=O)(O)O	inactive	inactive	inactive	inactive
Cc1ccc(NC(=O)c2ccc(CN3CCN(C)CC3)cc2)cc1Nc1nccc(-c2cccnc2)n1	inactive	–	inactive	–
OCCN1CCN(CCCN2c3ccccc3Sc3ccc(C(F)(F)F)cc32)CC1	inactive	inactive	inactive	inactive
